About 79,000 compounds went through this panel and 15% of them were active in at least one assay; those are over-represented in the sample as a whole. A number with no mark means an inactive call. Activity calls are given as the source filed them. Rule as the data show it: active = growth inhibition above about 70%; inactive = the rest.
Assay: NCI Yeast Anticancer Drug Screen. Data for the wt1 strain (AID 149);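 also: 0% = growth of vehicle-treated wt1 cultures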
Conditions: S. cerevisiae wt1 strain (SPY 50644) growth inhibition, hits give high values
Method: Growth inhibition of yeast strains with defined genetic alterations is measured as a screen for potential anti-cancer activity. Selected strains with alterations in DNA damage repair or cell cycle control were exposed to compounds and growth inhibition was measured relative to vehicle treated controls. The strain used in this assay is wt1

| Compound | growth inhibition (at 1.2 µM) | growth inhibition (at 3.7 µM) | growth inhibition (at 11.0 µM) | growth inhibition (at 33.0 µM) | growth inhibition (at 100.0 µM) |
| --- | --- | --- | --- | --- | --- |
| O=C(COC(=O)c1ccccc1)c1ccc(Br)cc1 | 2% | -4% | 8% | 99% (active) | 97% (active) |
| CCc1nc2ccc(NCCN(C)C)c3c(=O)c4ccccc4n1c23 | 25% | 29% | 31% | 22% | 22% |
| COC1CCC(O)C(/C=C/[N+](=O)[O-])C1 (stereo not given) | 3% | 18% | 99% (active) | 99% (active) | 99% (active) |
| NC(=O)C(=O)NNc1ccccc1 | 3% | 13% | 45% | 57% | 94% (active) |
| N#CNC(N)=Nc1cc2ccccc2c2ccccc12 | 3% | 25% | 61% | 87% (active) | 90% (active) |
| CC(=O)OC1CC2C(C)(C)C(=O)C=C[C@]2(C)C2CCC3(C)C(=CCC3[C@H](CO)C[C@H](O)C(=O)C(C)(C)O)[C@]12C (stereo not given in full) | -26% | -17% | -31% | -21% | 75% (active) |
| CCCCOP(=O)(CCCP(=O)(OCCCC)OCCCC)OCCCC | -3% | 0% | 0% | 5% | 94% (active) |
| COc1ccc(/C=C/C(=O)c2ccccc2)cc1OC | -2% | -15% | -2% | 28% | 92% (active) |
